LmPK inhibitor = LmPK (Leishmania mexicana) enzyme inhibition; Q27686; purified LmPK, Kinase-Glo ATP luminescence, 1 h; Potency, µM (highest dose often 57.5 µM), actives largely listed as inhibitors; 290,000 tested, 0.37% active
Target sequence (Q27686 whole entry, looked up): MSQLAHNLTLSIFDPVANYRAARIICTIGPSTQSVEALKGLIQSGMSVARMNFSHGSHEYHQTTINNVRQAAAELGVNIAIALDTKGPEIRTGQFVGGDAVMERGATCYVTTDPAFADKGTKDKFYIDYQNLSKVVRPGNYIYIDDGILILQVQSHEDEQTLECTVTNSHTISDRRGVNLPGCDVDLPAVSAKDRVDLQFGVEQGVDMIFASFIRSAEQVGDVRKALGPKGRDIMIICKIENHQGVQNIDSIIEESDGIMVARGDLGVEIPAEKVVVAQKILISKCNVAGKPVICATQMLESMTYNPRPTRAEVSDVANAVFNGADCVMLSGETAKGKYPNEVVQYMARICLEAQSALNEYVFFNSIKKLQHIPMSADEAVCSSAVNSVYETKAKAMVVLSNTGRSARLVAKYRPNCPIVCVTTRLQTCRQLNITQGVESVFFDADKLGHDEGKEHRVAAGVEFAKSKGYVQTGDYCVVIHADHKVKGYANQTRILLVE
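Purified LmPK (0.1 nM) with 0.5 mM PEP and 0.1 mM ADP in imidazole buffer pH 7.2 with MgCl2/KCl, 1 h at room temperature. ATP formed was read by luciferase luminescence and normalized to no-enzyme and uninhibited controls.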
Tb PYK inh = inhibitors of Trypanosoma brucei pyruvate kinase; Potency, µM (top dose mostly 76.8 µM), hits mostly inhibitors; Q57TT1; 410,000 tested, 0.12% active; TbPYK enzyme, Kinase-Glo Plus ATP luminescence, 45 min; also: nearly all actives have a fitted effect of over 50% in size
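Assay buffer: 50 mM TEA pH 7.2, 100 mM KCl, 10 mM MgCl2, 0.05% BSA, 0.01% Tween-20. Pyruvate kinase from T. brucei plus substrate met compound, then ADP (130 uM final). Luminescence was read post 45 min RT.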
Giardia FBPA inh = inhibitors of Giardia lamblia fructose-1,6-bisphosphate aldolase | AID 2451 | Potency, µM (highest dose often 59.6 µM), actives largely listed as inhibitors | A8B2U2 | 290,000 tested, 0.71% active | purified Giardia FBPA; also: nearly all actives have a fitted effect of over 55% in size
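Giardia FBPA (40 nM reagent) was preincubated 10 min at RT with compound (up to 57.5 uM final), then substrate plus GAPDH/TPI/NAD/arsenate coupling system with diaphorase/resazurin was added; resorufin fluorescence (525/598 nm) was read after 20 min.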
Sm TGR inh = blocks Schistosoma mansoni thioredoxin glutathione reductase. 360,000 tested, 3% active. purified TGR, DTNB reduction, TNB absorbance 405 nm. Q962Y6. Potency, µM (doses to about 114 µM), actives largely listed as inhibitors. AID 485364; also: nearly all actives have a fitted effect of over 60% in size
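TGR 20 nM + NADPH 100 uM (dispensed conc.), cpd preinc 15 min RT; start with NADPH (500 uM addition) then DTNB (15 mM addition). Kinetic TNB absorbance, 405 nm filter. Four-parameter Hill fit across titration.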
RE007 growth inh = less growth of the S. pombe RE007 Vpr strain. S. pombe RE007 Vpr strain, BacTiter-Glo ATP luminescence, 24 h. AID 651644. 360,000 tested, 0.21% active. Potency, µM (highest dose often 92.2 µM), hits mostly inhibitors; active = well fitted falling curve with a large enough effect; inconclusive = small, poorly fitted or top-dose-only effect; inactive = no such curve, though single readings can be large or run the other way; also: nearly all actives have a fitted effect of over 50% in size
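Fission yeast strain RE007, carrying one chromosomally integrated HIV-1 vpr copy, was seeded at OD 0.01 in PMG+AL medium with 23 nL pinned compound. After 24 h at 30 °C and 99% humidity, viability was read by BacTiter-Glo luminescence.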
Large screens that a line does not name were inactive. Compounds with a hit are over-represented: about 3.3% of the library has one in this group of screens. Unless noted, calls follow the shape of the dose curve; as a rule, active = well fitted curve in the direction sought with a large enough effect; inconclusive = small, poorly fitted or top-dose-only effect, or another doubt; inactive = no such curve, though single readings can be large; an effect the other way counts as inactive or inconclusive.

C=CC(C)n1c(Br)nc2c1c(=O)[nH]c(=O)n2C (stereo unspecified)	none
CC1CCCC(NC(=O)CSC2CCCCC2)C1C (stereo unspecified)	none
Cc1ccc(Nc2c(-c3ccco3)nc3nc(C)cc(C)n23)cc1	Sm TGR inh 32µM
CCN1CCN(C(c2ccccc2Cl)c2c(O)cc(C)n(CCOC)c2=O)CC1 (stereo unspecified)	Sm TGR inh 3.5µM (no result: LmPK inhibitor, Giardia FBPA inh, RE007 growth inh)
CCOc1cc(N2CCOCC2)c(OCC)cc1NC(=O)COC(=O)c1ccc(OC)c([N+](=O)[O-])c1	none (no result: LmPK inhibitor, Giardia FBPA inh, Sm TGR inh)
O=C(/C=C/c1ccc(Cl)cc1)N(Cc1ccccc1)C1CCS(=O)(=O)C1 (stereo unspecified)	none
CC1(C)CC2CC(C)(CN2S(=O)(=O)c2cccc(N)c2)C1 (stereo unspecified)	none
C=CCNC(=S)Nc1ccc2nc(C)c(C)nc2c1	Giardia FBPA inh inconclusive, Sm TGR inh 40µM
CC1=CC(C)(C)Nc2ccccc21	Giardia FBPA inh inconclusive
O=C1CC(/C=C/c2ccco2)=Nc2ccccc2N1	Sm TGR inh 45µM
Cc1ccc(CS(=O)(=O)c2ccc(C(=O)N3CCCCC3)cc2[N+](=O)[O-])cc1	Sm TGR inh 18µM
CC(C)(C=O)C1=CC(=O)c2ccccc2C1=O	LmPK inhibitor 13µM, Tb PYK inh inconclusive, Giardia FBPA inh inconclusive, Sm TGR inh 3.2µM, RE007 growth inh 8.9µM
COc1ccc(Cl)cc1NC(=O)c1sc2nc3n(c(=O)c2c1C)CCC3	none (no result: LmPK inhibitor, Giardia FBPA inh, RE007 growth inh)
NNC(=O)c1cc(C23CC4CC(CC(C4)C2)C3)nc2ccccc12	none
N#C/C(=C/c1ccc(N2CCCCCC2)o1)c1ccc(Cl)cc1	Tb PYK inh inconclusive, Giardia FBPA inh inconclusive, Sm TGR inh inconclusive, RE007 growth inh 25µM
COc1ccccc1N1C(=O)C2ON(c3ccccc3)C(c3ccc(N(C)C)cc3)C2C1=O (stereo unspecified)	Sm TGR inh 5µM (no result: Tb PYK inh, RE007 growth inh)
CC(C)CCN(C(=O)CCCSc1nc2ccccc2[nH]1)c1c(N)n(Cc2ccccc2)c(=O)[nH]c1=O	none (no result: LmPK inhibitor, Giardia FBPA inh)
CCCc1nc2oc3cc(OC)ccc3c(=O)c2c(=O)n1Cc1ccco1	Sm TGR inh 40µM
Cc1ccc(S(=O)(=O)NNC(=S)Nc2c(Cl)cccc2Cl)cc1	none
CC(C)N1CC(O)=C(c2ccccc2)C1=N	none
Cc1nn(-c2ccc(F)cc2)c(-n2cccc2)c1C(=O)N1CCCCC1C (stereo unspecified)	none (no result: LmPK inhibitor, Giardia FBPA inh, RE007 growth inh)
O=C(NCc1ccc(F)cc1F)[C@@H]1CCCN1C(=O)[C@@H]1CCCN1C(=O)c1cccc2ccccc12	none (no result: LmPK inhibitor, Giardia FBPA inh, Sm TGR inh)
O=C1CCCC(O)=C1Sc1ccccc1C(=O)O	none (no result: Sm TGR inh)
COc1ccc(NC(=O)Nc2cc(C)cc(C)c2)cn1	none
Cc1cc(CNC(=S)Nc2cccc(Cl)c2Cl)nn1C	Sm TGR inh 13µM
Cc1cc(C)n2c(Nc3ccc4c(c3)OCCO4)c(-c3ccco3)nc2n1	none (no result: Tb PYK inh, RE007 growth inh)
CCN(CC)CCN(C(=O)c1ccc(N2C(=O)CCC2=O)cc1)c1nc2cc3c(cc2s1)OCCO3	Sm TGR inh 45µM
CC12CC3(C)CC(C)(C1)CC(NC(=O)N1CCCC1)(C2)C3	RE007 growth inh 3.55µM
C(=N\c1nc2ccccc2[nH]1)/c1cccs1	LmPK inhibitor 14µM
CN1CCC2(CC1)CCN(C(=O)c1ccco1)CC2	none (no result: LmPK inhibitor, Sm TGR inh, RE007 growth inh)
CC(C)Cc1nnc(NC(=O)CCC(=O)N2CCC(C)CC2)s1	none (no result: Giardia FBPA inh)
Cc1ccc(S(=O)(=O)Nc2c(Cl)c(Cl)c(O)c3ccccc23)cc1	LmPK inhibitor 6.3µM, Sm TGR inh 0.32µM (no result: Tb PYK inh, RE007 growth inh)
O=C(O)CC(Cc1ccc(Cl)cc1)C(=O)NCc1ccccc1 (stereo unspecified)	none
COc1cccc(-c2csc(NC3OC(=O)c4c3ccc(OC)c4OC)n2)c1 (stereo unspecified)	Sm TGR inh 40µM
CCn1c(COc2ccc(=O)n(-c3ccccc3)n2)nnc1SCc1ccccc1C	none
O=C(CC(Nc1ccc(Cl)cc1)C(=O)O)c1ccccc1 (stereo unspecified)	LmPK inhibitor inconclusive, Sm TGR inh 0.71µM
Cc1cccc(N2CCN(C(=O)c3cccs3)CC2)c1C	none
CCCCn1c(C)c(C(=O)OCC)c2c(CN3CCCC3)c(O)ccc21	none
CC(C)c1ccc2[nH]c3nc(SCC(=O)N4CCOCC4)nnc3c2c1	none

Screens: PubChem BioAssay, National Center for Advancing Translational Sciences (NCATS)
